Screening results as filed in PubChem.
An excerpt weighted towards active compounds, which were near 0.67% of everything screened.
Vc quorum ag-1: inducers of Vibrio cholerae quorum light production without autoinducers; V. cholerae BH1578 lux reporter, luminescence, 6 h; activation, % at 18.7 µM; 350,000 compounds, 0.16% hits; in the data active = activation mostly above about 9.7%, no sharp cut-off
Sa RN4220 lethal: S. aureus RN4220 growth inhibition. OD600, 16 h. inhibition, % (no concentration beside the values). AID 1259311. 330,000 compounds, 0.33% hits; in the data active = inhibition above about 85%;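 also: plate controls were untreated cells for no effect and reference antibiotic for full effect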
Sa ugtP lethal: growth inhibition of S. aureus ugtP deletion strain | S. aureus RN4220 ugtP deletion, OD600 growth, 16 h | growth inhibition, % (no concentration beside the values) | 330,000 compounds, 0.54% hits; in the data active = growth inhibition above about 68%;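 also: plate controls were untreated wells for no effect and antibiotic for full effect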
TcdB GH inh: TcdB glycohydrolase inhibition | inhibition, % at 9.99 µM | 350,000 compounds, 0.24% hits | TcdB glycohydrolase enzymatic assay, plate reader | P18177; in the data active = inhibition above about 10%
Vc quorum ag-2: quorum light induction in BH1578 reporter strain; shares compounds with Vc quorum ag-1; V. cholerae BH1578 lux reporter, luminescence, 6 h; activation, % at 50 µM; 620 tested, under 10 active; call rule not given here
HeLa tox: cytotoxicity in HeLa cells at 24 hours; shares compounds with Vc quorum ag-1; HeLa viability, CellTiter-Glo ATP luminescence; activity change, negative = cytotoxicity, % at 35 µM; 25 tested, under 10 active;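 active = signal drop with fitted half-maximal concentration at or below twice the highest valid dose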
Active calls of the source: *; i = inactive; x = no result shown; + = active, no number.

SMILES	Vc quorum ag-1	Sa RN4220 lethal	Sa ugtP lethal	TcdB GH inh	Vc quorum ag-2	others
COc1ccc(OC)c(S(=O)(=O)N2CCC(C(=O)N3CCc4ccccc4C3)CC2)c1	12	-14	0	x	2
CC1(C)Nc2ccc(O)cc2-c2c1ssc2=S	25	3	-6	x	0
CCN(C[C@H]1N[C@@](Cc2ccccc2)(C(=O)OC)[C@H]2C(=O)N(Cc3ccccc3)C(=O)[C@@H]12)C(=O)Nc1ccc(C)cc1	1	-1	-2	0	x
Cc1ccccc1OC(C)c1nc(-c2ccccc2)no1 (stereo not given)	12	-1	29	x	0
CC(C)(C)OC(=O)NCCCC(CCCNC(=O)OC(C)(C)C)C(=O)O	12	-11	-6	x	0
CN(C)CCN=Cc1c(O)n(CCC2=CCCCC2)c(=O)[nH]c1=O	i	3	-1	x	x
COc1ccc(S(=O)(=O)Nc2cccc(S(=O)(=O)N3CCCC3)c2)cc1OC	14	5	11	2	-100
CS(=O)(=O)N1c2ccccc2[C@@]2(Br)CC3C(=O)NC(Cc4ccccc4)C(=O)N3C12 (stereo not given in full)	x	-3	-17	x	x
CCOC(=O)c1c2c(n(Cc3ccccc3)c1C)C(=O)C(=O)c1ccccc1-2	i	x	x	0	x
COc1ccc2c(c1OC)C(=O)N(c1nccs1)C2	12	-12	-6	x	0
CC(=O)NCCNC(=O)C1Cc2c(-c3ccccc3Oc3ccccc3)ccnc2O1 (stereo not given)	i	x	x	4	x
Cn1c(CCNC(=O)c2ccco2)nc2cc(NC(=O)NC3CCCCC3)ccc21	7.6*	-2	-3	x	0
COCc1[nH]nc2c1C1(CCC3(CC1)OCCO3)C(C#N)=C(N)O2	17*	8	-5	x	0
O=C(CNC(=O)c1ccncc1)NN=Cc1ccccc1[N+](=O)[O-]	x	0	-2	x	x
COc1cccc(OCc2cc(C=NNC(=O)c3ccn[nH]3)ccc2OC)c1	x	3	-4	x	x
CCCn1c(N=Cc2cc(OC)ccc2O)nc2ccccc21	x	4	4	x	x
O=C(Oc1ccnc2cc(Cl)ccc12)N1CCCCCC1	17*	20	-3	x	1
COC(=O)c1[nH]c2ccc(C)cc2c1NC(=O)Nc1ccc(OC)cc1	18*	-3	6	x	2
CCCn1nnnc1NCc1ccc(N(C)C)cc1	x	2	10	-1	i
CCN1C(=O)NC(CCc2ccccc2)C(C(C)=O)C1C (stereo not given)	x	5	-2	x	x
CC(C)(C)C1COC(=O)C(NC(=O)OCC2c3ccccc3-c3ccccc32)CC=CCC(CC(=O)NCCO)C(=O)N1 (stereo not given)	x	1	0	x	x
COc1cccc(Nc2nc(NCCO)c3ccccc3n2)c1	40*	-14	-13	x	1
Cc1cccc(N(CC(N)=O)C2SC(=O)N(c3ccccc3)C2=O)c1 (stereo not given)	25*	1	-4	x	10
N=c1c2c(n(Cc3ccc([N+](=O)[O-])cc3)c3c1CCC3)CCCC2	i	0	8	2	x
COc1ccccc1NC(=O)c1nn(-c2ccccc2)ccc1=O	-7	6	-5	x	x
SMILES	Vc quorum ag-1	Sa RN4220 lethal	Sa ugtP lethal	TcdB GH inh	Vc quorum ag-2	others
CCCn1nnnc1NCc1ccccc1Cl	i	4	6	1	x	HeLa tox=2
COCCNC(=S)N(CCCO)Cc1cc2cc3c(cc2[nH]c1=O)OCCO3	389*	1	8	1	2
O=C1NC(=Cc2cccn2-c2ccccc2)C(=O)N1Cc1ccccc1F	x	7	57	x	x
CCC1C(=O)NCCN1C(=O)CCc1nnc(CCc2ccc(OC)cc2)o1 (stereo not given)	11	2	1	0	0
Cc1cccc(N2CCN(C(=O)Cn3cccc3C(=O)c3ccccc3)CC2)c1C	21	0	11	x	0
O=C(NCC1CCCO1)C1CCN(C(=O)c2ccc(Cl)cc2)CC1 (stereo not given)	17*	3	-8	x	0
C=CCNC(=O)c1c2c(nc3ccccc13)-c1ccccc1CC2	0	-2	9	x	x
COc1ccc(NC(=O)C(=O)NCC2CCCN2S(=O)(=O)c2ccc(C)cc2)cc1 (stereo not given)	14	3	1	2	0
COc1ccccc1CNC(=O)c1ccc(S(=O)(=O)N(C)c2ccccc2)cc1	14	2	-6	-1	0
O=C(O)CCn1cc(C=NO)c(-c2cccc([N+](=O)[O-])c2)n1	x	0	2	x	x
COc1ccc(C2Cc3cc(O)cc(O)c3C(=O)O2)cc1O (stereo not given)	x	1	-21	x	x
N=c1c2c(-c3ccccc3)c(-c3ccccc3)n(Cc3ccco3)c2ncn1CCCO	-2	-5	13	2	x
Cc1ccc(NC(=O)c2c(O)c3ccccc3n(C)c2=O)nc1	i	15	33	x	x
CC(=O)c1ccc(N2CCN(C(=O)c3ccc4c(=O)[nH]c5c(C(=O)NC6CCCC6)sc(=S)n5c4c3)CC2)cc1	x	x	x	1	x
COc1ccccc1NC(=O)CN1CCN(c2ccccc2F)CC1	35*	7	0	x	96
Cc1cc(N2CCOCC2)ccc1C=C1NC(=O)N(Cc2ccccc2)C1=O	x	1	-6	x	x
CC(C)(C)OC(=O)N1CCC(C(=O)NC(Cc2ccccc2)C(=O)O)CC1 (stereo not given)	x	2	5	x	x
CCOc1ccc2c(c1)C(=O)c1cc(OCC(=O)O)ccc1-2	i	4	3	0	x
CSc1ccc(C#N)cc1NC(=O)c1ccc(Cl)cc1Cl	186*	7	-1	x	0
COC(=O)c1cc(Br)ccc1OC(=O)c1cccnc1	17*	2	0	x	0
O=C1C(Cl)=C(NCCc2ccccc2)C(=O)c2ccccc21	i	37	13	1	x
Cc1cccc(OC(=O)c2cccnc2)c1	0	5	17	x	x
Cc1cccc(NC(=O)c2c(O)c3ccccc3n(C)c2=O)c1	70*	-7	19	0	0
CCc1cc(C(=O)N2CCN(C(=O)c3ccccc3)CC2)sc1C	14	2	2	1	0
O=C(Cc1ccc(-c2ccccc2)cc1)NC1CCCC1	x	1	-3	0	x	HeLa tox=-14
CN(C)S(=O)(=O)c1cccc(NC(=O)COC(=O)c2ccc(Br)o2)c1	14	4	3	x	0
O=C(NN=Cc1ccc(OC(F)F)cc1)c1ccc(Br)cc1	x	7	-9	x	x
CCn1nnnc1NCc1ccc(N2CCCC2)cc1	x	7	5	x	i	HeLa tox=13
CN(Cc1cn[nH]c1-c1cc2ccccc2o1)CC1CCOCC1	25*	3	3	1	1
CCNC(=O)OCc1cn(-c2ccccc2)nn1	+	2	1	1	i
